In PubChem BioAssay (Tox21):
Values joined by “and” are separate entries in the source; they are usually repeats but may differ in a detail not shown here. Identical values can stand only once. Results filed as inconclusive are left out. The source holds several records for some structures; these can differ, active in one and inactive in another. Active and inactive are the calls of the source. Unless noted, calls come from the whole dose curve; as a rule, active = well fitted curve in the direction sought with a large enough effect in the repeat runs; inconclusive = weak or mixed curves; inactive = no such curve, though single readings can be large; an effect the other way counts as inactive or inconclusive.

How the values were obtained:
[1] = qHTS assay to identify small molecule agonists of the estrogen receptor alpha (ER-alpha) signaling pathway in the presence of an antagonist - cell viability counter screen (AID 1259386);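 note: cells exposed to compounds for 22 h at 37 °C before the viability read; nearly all actives have a fitted effect of over 30% in size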; note: potency is the fitted concentration of half-maximal effect
How it was run: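 Using estrogen-depleted VM7Luc4E2 cells, the 15-concentration compound series was applied together with 10.0nM ICI-182,780 and incubated 22hr at 37C/5% CO2. Cell viability was then scored by CellTiter-Fluor.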

[2] = molecular target: Progesterone receptor (Homo sapiens) (UniProt P06401); experiment: qHTS assay to identify small molecule agonists of the progesterone receptor (PR) signaling pathway (AID 1346784; calls by dose curve; note: nearly all actives have a fitted effect of over 30% in size)
Sequence of Progesterone receptor (Homo sapiens) (P06401 whole entry, looked up): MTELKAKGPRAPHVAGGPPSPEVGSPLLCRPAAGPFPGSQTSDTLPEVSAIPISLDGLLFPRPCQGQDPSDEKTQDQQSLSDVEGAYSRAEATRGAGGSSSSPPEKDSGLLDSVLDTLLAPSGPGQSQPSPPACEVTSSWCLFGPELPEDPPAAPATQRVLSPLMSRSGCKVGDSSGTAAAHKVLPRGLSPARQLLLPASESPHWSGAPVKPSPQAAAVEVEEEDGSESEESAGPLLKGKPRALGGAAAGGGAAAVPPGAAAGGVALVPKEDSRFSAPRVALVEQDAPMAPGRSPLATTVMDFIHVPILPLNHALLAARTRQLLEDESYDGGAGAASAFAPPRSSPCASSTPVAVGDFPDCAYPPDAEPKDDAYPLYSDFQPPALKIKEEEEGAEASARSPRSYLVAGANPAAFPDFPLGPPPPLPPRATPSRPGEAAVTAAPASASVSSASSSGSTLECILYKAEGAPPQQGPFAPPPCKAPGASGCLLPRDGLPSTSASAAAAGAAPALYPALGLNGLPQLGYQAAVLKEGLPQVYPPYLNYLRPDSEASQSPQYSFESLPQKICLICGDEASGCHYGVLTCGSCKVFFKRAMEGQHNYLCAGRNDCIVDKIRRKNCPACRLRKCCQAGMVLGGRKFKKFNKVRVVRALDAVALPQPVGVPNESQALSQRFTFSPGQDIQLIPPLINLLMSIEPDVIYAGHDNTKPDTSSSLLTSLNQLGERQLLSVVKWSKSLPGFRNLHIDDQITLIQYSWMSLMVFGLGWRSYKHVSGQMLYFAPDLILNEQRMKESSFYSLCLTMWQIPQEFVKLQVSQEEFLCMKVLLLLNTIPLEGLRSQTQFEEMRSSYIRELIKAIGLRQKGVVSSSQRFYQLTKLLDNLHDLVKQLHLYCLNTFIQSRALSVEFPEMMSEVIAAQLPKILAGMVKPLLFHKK
How it was run: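 Seed PR-UAS-bla HEK 293T cells (2% charcoal-stripped FBS), incubate 6 hr at 37C; add compounds in DMSO, 16 hr at 37C; add LiveBLAzer B/G substrate, 2 hr RT; read fluorescence intensity.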

[3] = molecular target: Progesterone receptor (Homo sapiens) (UniProt P06401); experiment: qHTS assay to identify small molecule antagonists of the progesterone receptor (PR) signaling pathway (AID 1346795; active = well fitted inhibition curve with a large enough effect in the signal ratio in the repeat runs, not every such curve was filed as active; the % refers to the signal ratio; note: potency is the fitted concentration of half-maximal effect)
How it was run: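 Screening used a GripTite HEK293T line with PR-responsive UAS-beta-lactamase. Cells were challenged with compound in the presence of 1 nM R5020 final for 16 hr at 37C; B/G FRET substrate, 2 hr room temperature, fluorescence.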

[4] = qHTS assay to identify small molecule antagonists of the progesterone receptor (PR) signaling pathway - cell viability counter screen (AID 1346798); note: nearly all actives have a fitted effect of over 50% in size; note: potency is the fitted concentration of half-maximal effect
How it was run: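 Measures cytotoxicity in parallel with the PR antagonist reporter read: HEK293T PR-UAS-bla cells get compound and R5020 for 16 hr, and remaining viable cells are quantified by CellTiter-Glo luminescence.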

[5] = qHTS assay to identify small molecule agonists of the progesterone receptor (PR) signaling pathway - cell viability counter screen (AID 1346799; calls by dose curve; note: nearly all actives have a fitted effect of over 45% in size; note: potency is the fitted concentration of half-maximal effect)
How it was run: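 Using the same plates as the PR reporter screen, HEK293T PR-UAS-bla cells received compounds for 16 hr at 37C and were then lysed with CellTiter-Glo; luminescence was read 30 min later at room temperature.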

[6] = qHTS assay to identify small molecule antagonists of the TGF-beta/Smad signaling pathway - cell viability counter screen (AID 1346824); note: nearly all actives have a fitted effect of over 50% in size; note: potency is the fitted concentration of half-maximal effect
How it was run: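 SBE-bla HEK 293T cells were plated overnight at 37 C, then given compounds in DMSO plus TGF-beta1 (added as 0.25 ng/mL solution) for 5 hr. After the bla read, CellTiter-Glo was added to the same wells and luminescence read after 30 min at room temperature.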

[7] = qHTS assay to identify small molecule agonists of the TGF-beta/Smad signaling pathway - cell viability counter screen (AID 1346829); note: nearly all actives have a fitted effect of over 45% in size; note: potency is the fitted concentration of half-maximal effect
How it was run: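 Luminescence from CellTiter-Glo, read after a 30 min room-temperature incubation, gives cell viability of SBE-bla HEK 293T cells treated 5 hr with compounds at 37 C.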

[8] = qHTS assay to identify small molecule agonists of the TGF-beta/Smad signaling pathway (AID 1346859; active = well fitted activation curve with a large enough effect in the signal ratio in the repeat runs, not every such curve was filed as active; the % refers to the signal ratio; note: series mostly up to about 77 µM)
How it was run: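 Beta-lactamase reporter activity downstream of Smad binding elements was measured in stably transfected HEK 293T cells; compounds were incubated for 5 hr, substrate for 2 hr at room temperature.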

[9] = molecular target: Thyrotropin-releasing hormone receptor (Homo sapiens) (UniProt P34981); experiment: qHTS assay to identify small molecule antagonists of the thyrotropin-releasing hormone receptor (TRHR) signaling pathway (AID 1346877; active = well fitted inhibition curve with a large enough effect in the repeat runs, not every such curve was filed as active; note: potency is the fitted concentration of half-maximal effect)
Sequence of Thyrotropin-releasing hormone receptor (Homo sapiens) (P34981 whole entry, looked up): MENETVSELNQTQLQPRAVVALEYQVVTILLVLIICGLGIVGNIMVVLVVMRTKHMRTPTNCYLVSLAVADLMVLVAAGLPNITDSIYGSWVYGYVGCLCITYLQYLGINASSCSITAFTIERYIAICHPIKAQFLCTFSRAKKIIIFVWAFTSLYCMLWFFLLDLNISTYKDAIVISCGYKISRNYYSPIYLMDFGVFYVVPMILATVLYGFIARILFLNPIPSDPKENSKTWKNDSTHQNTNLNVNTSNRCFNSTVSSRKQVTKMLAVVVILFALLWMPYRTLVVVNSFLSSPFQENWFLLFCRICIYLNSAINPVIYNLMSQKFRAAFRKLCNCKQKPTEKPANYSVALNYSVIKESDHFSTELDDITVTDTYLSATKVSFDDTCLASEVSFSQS
How it was run: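 Calcium signal in dye-loaded TRHR/HEK293 cells; compounds added 5 min before TRH (1 nM final); fluorescence monitored 3 min at 1 s steps.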

[10] = molecular target: Thyrotropin-releasing hormone receptor (Homo sapiens) (UniProt P34981); experiment: qHTS assay to identify small molecule agonists of the thyrotropin-releasing hormone receptor (TRHR) signaling pathway (AID 1346891; calls by dose curve; note: potency is the fitted concentration of half-maximal effect;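 for activation: HEK293 cells expressing TRHR with calcium dye readout; series mostly up to about 58 µM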)
How it was run: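 Overnight-plated (18 h, 37 °C, 5% CO2) TRHR-Hek293 cells; 2 h calcium dye at 37 °C; compound in DMSO; 3-min kinetic fluorescence read.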

Measured: Potency

CC(C)N(C(=O)SC/C(Cl)=C/Cl)C(C)C
not listed: [9] | [10]
inactive: all other assays above

Cc1ccc(C)c2ccccc12
inactive: all assays above

C=Cc1cccc(CCl)c1
inactive: all assays above

O=NN(CCO)CCO
not listed: [9] | [10]
inactive: all other assays above

CC(Cc1ccc2c(c1)OCO2)NO (stereo not drawn)
inactive: all assays above

Brc1cccc(-c2ccccc2)c1
not listed: [10]
inactive: all other assays above

O=C(CCCCl)c1ccc(F)cc1
not listed: [9] | [10]
inactive: all other assays above

CNC(=O)/C=C(\C)OP(=O)(OC)OC
inactive: all assays above

Nc1nc(N)nc(Cl)n1
inactive: all assays above

CC(=O)[O][Sn]([c]1ccccc1)([c]1ccccc1)[c]1ccccc1
active: [1] 8.63 µM | [3] 48.6 nM | [4] 273 nM | [5] 433 nM | [6] 1.95 µM | [7] 1.74 µM | [9] 2.69 µM | [10] 4.9 µM
inactive: [2]

OCC(Br)CBr (stereo not drawn)
not listed: [9] | [10]
inactive: all other assays above

Clc1ccc(C(Cl)(Cl)Cl)cc1Cl
not listed: [7] | [10]
inactive: all other assays above

c1cc[n+]2c(c1)-c1cccc[n+]1CC2
active: [1] 29.8 µM
inactive: all other assays above

O=C(Nc1ccc(F)cc1F)c1cccnc1Oc1cccc(C(F)(F)F)c1
inactive: all assays above

CCN(CC)C(=S)S
17.1 µM (active) and inactive: [5]
active: [3] 49 µM and 6.82 µM and 13.7 µM | [4] 61.6 µM and 7.65 µM and 17.2 µM
not listed: [9] | [10]
inactive: all other assays above

Oc1ccc2[nH]cc(CCCCN3CC=C(c4ccccc4)CC3)c2c1
not listed: [9] | [10]
inactive: all other assays above

CN=C=O
not listed: [9] | [10]
inactive: all other assays above

Cc1cc2c3c(c1)C(c1ccccc1)=N[C@@H](NC(=O)c1ccncc1)C(=O)N3CC2
not listed: [10]
inactive: all other assays above

CCCCON=O
inactive: all assays above

CCCCN(CCCC)C(=S)S
not listed: [9] | [10]
inactive: all other assays above

[O-][Cl+3]([O-])([O-])O
inactive: all assays above

O=S(=O)(O)F
not listed: [10]
inactive: all other assays above

S=C=Nc1ccccc1
inactive: all assays above
